Compound activity as filed in PubChem.
FBW7 activator: FBW7 E3 ligase activators, primary screen, biochemical, AlphaScreen, human | F-box/WD repeat-containing protein 7 (Homo sapiens), Q969H0 | 0.13% of 650,000 active | AlphaScreen FBW7–phospho-cyclin E peptide binding, activator screen | normalized activity (activation), % at 26.1 µM | AID 1259310, 2017; in the data active = normalized activity above about 1.9%;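 also: purified mutant Fbw7 with reduced substrate affinity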
Target sequence (Q969H0 whole entry, looked up): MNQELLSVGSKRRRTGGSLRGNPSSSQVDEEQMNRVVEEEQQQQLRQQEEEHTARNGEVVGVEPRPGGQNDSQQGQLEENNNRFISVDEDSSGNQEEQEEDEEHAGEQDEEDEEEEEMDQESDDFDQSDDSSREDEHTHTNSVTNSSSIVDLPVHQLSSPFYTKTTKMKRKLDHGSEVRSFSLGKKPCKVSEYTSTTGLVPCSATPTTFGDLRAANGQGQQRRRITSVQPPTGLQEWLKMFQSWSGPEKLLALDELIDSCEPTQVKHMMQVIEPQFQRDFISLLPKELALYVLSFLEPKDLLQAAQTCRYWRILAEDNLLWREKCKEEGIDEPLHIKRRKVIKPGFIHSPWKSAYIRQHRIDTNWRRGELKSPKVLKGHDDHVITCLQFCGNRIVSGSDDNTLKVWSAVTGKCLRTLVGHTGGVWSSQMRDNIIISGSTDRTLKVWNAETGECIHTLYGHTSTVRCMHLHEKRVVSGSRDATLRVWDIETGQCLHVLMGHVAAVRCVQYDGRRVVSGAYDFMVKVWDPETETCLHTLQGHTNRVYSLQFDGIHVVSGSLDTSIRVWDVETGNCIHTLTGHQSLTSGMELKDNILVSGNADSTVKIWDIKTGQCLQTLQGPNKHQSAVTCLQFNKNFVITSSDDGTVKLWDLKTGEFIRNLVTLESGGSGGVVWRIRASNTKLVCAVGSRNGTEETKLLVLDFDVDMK
GPR151 ag: activators of human GPR151, primary screen, cell-based, PathHunter beta-arrestin, luminescence. AID 1508602, 2020. 1% of 650,000 active. PathHunter beta-arrestin GPR151 cells. G-protein coupled receptor 151 (Homo sapiens), Q8TDV0. activation, % at 11.2 µM; in the data active = activation above about 4.9%;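 also: 0% = median of compound wells and 100% = cells with positive control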
MITF inh: MITF inhibitors, primary screen, biochemical, AlphaScreen, human; AlphaScreen MITF homodimerization, bead proximity signal; inhibition, % at 2.6 µM; 0.91% of 650,000 active; AID 1259374, 2018; in the data active = inhibition above about 50%;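 also: 0% = vehicle wells with protein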
TEAD-YAP inh: TEAD-YAP interaction inhibition, primary screen, TEAD-YAP interaction inhibitor project, luminescence, HEK-TIYL cells; 1.4% of 640,000 active; AID 1259422, 2018; inhibition, % at 9.12 µM; TEAD-Gal4/YAP UAS-luciferase luminescence; in the data active = inhibition above about 32%;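 also: 0% = median of test compound wells and 100% = reference inhibitor wells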
* hit, by the source's call. Compounds with a hit are over-represented: about 3.5% of the library has one in this group of screens.

SMILES | FBW7 activator | GPR151 ag | MITF inh | TEAD-YAP inh
CNC(=O)c1ncccc1Nc1cc(Nc2ccc(C(=O)N(C)C)cn2)ncc1C(F)(F)F | 0 | 0 | -2 | 72*
O=C(CN1CCC(n2cnc3cc(C(F)(F)F)ccc32)CC1)Nc1cccc(Cl)c1 | 0 | 2 | 29 | 4
C/C(=N\NC(N)=S)c1ccc([N+](=O)[O-])cc1 | 0 | 0 | -3 | 36*
CCCC(=O)NC(=S)Nc1cccc([N+](=O)[O-])c1 | 0 | -1 | -16 | 4
CCCNc1ccnc2c(-c3ccc(O)cc3)cnn12 | 0 | -2 | -16 | 97*
COc1cc(/C=C2/NC(=S)NC2=O)ccc1O | 0 | 0 | -1 | 54*
CCN(CC)S(=O)(=O)c1cccc(C(=O)Nc2ccc(C#N)cc2)c1 | 0 | 5 | 0 | 47*
COc1ccc(NC(=O)c2cc(-c3ccccc3)nc3ccccc23)c(OC)c1 | 0 | 0 | -7 | 8
c1ccc(Nc2nc(NCc3nc4ccccc4[nH]3)c3ncn(-c4ccsc4)c3n2)nc1 | 0 | 1 | 11 | 78*
CCOc1ccc(C2C=C(c3ccc(F)cc3)Nc3nnnn32)cc1 (stereo unspecified) | 0 | 3 | -14 | -16
COc1cc(C)c(/C=C2/NC(=O)NC2=O)cc1C(C)C | 0 | 2 | -4 | 44*
CN(Cc1ccccc1)C1CCN(Cc2ccccn2)CC1 | 0 | 4 | 41 | 7
COc1cccc(-c2ocnc2C(=O)Nc2ccc(N3CCC(C)CC3)c(C(N)=O)c2)c1 | 9.2* | 0 | 7 | -6
Cc1cc(C)n2nc(CNS(=O)(=O)c3ccc(Br)cc3)nc2n1 | 0 | 0 | -3 | -3
N#CC1=C(N)Oc2cc(N)ccc2C1c1cccc(Cl)c1 (stereo unspecified) | 0 | -1 | 6 | 1
COc1cccc(OC)c1C(=O)N1CCN=C1SCc1ccccc1 | 0 | 0 | 11 | -3
CCCOc1ccc(N2CCN(C(=O)COc3ccc(F)cc3)CC2)nn1 | 3.3* | 1 | -5 | 7
O=C(CN1CCN(Cc2ccccc2)CC1)Nc1ccc(Br)cn1 | 0 | -1 | -2 | -5
COc1ccccc1CNS(=O)(=O)c1cc(C(=O)Nc2ccc(Br)cc2)ccc1F | 0 | 3 | 1 | 33*
O=C(CSc1nc2ccccc2[nH]1)Nc1cc(Cl)ccc1O | 0 | 0 | -8 | 33*
c1ccc(-n2cnc3c(NCc4nc5ccccc5[nH]4)nc(Nc4ccc(-n5ccnc5)cc4)nc32)cc1 | 0 | -1 | 2 | 57*
CN(C)CCN(C(=O)c1c(F)cccc1F)c1nc2ccccc2s1 | 0 | -1 | 6 | -13
COC(=O)CSc1cccc2cccnc12 | -1 | 0 | -11 | -3
CC(CC(=O)Nc1ccc(S(=O)(=O)N2CCCC2)cc1)c1ccccc1 (stereo unspecified) | 0 | 1 | 11 | 18
CC(=O)c1cccc(NC(=O)CSC2N=c3ccc([N+](=O)[O-])cc3=N2)c1 (stereo unspecified) | 0 | 0 | 71* | -1
SMILES | FBW7 activator | GPR151 ag | MITF inh | TEAD-YAP inh
CC(NC(=O)c1cc(COc2ccc3ncccc3c2)on1)c1ccc(F)cc1 (stereo unspecified) | 0 | 2 | 10 | 38*
N/C(=N\OCc1ccc(Cl)c(Cl)c1)c1nonc1N | 1 | -1 | 18 | -41
CCOC(=O)c1ccc2c(c1)[C@@H]1C=CC[C@@H]1[C@H](c1ccc(C(=O)O)cc1)N2 | -1 | -1 | 52* | 7
COc1ccc(/C=N\Nc2nc3ccccc3s2)cc1 | 0 | -2 | -3 | 42*
NC(=O)c1ccc(Nc2nccc(-c3cccc(Nc4ccccc4)c3)n2)cc1Cl | 0 | 0 | -2 | 36*
COc1ccc(CN2CCCC(c3[nH]ncc3C)C2)cc1OC (stereo unspecified) | 0 | 0 | -7 | -20
Fc1ccc2nc(Nc3nc(-c4ccncc4)cs3)sc2c1 | 0 | 0 | -1 | -8
Cc1ccc(CN2CCN(C3CCCC3)CC2)cc1 | 0 | 1 | 38 | 1
OCCN1CCN(Cc2ccc(OCc3ccccc3)cc2)CC1 | 0 | 1 | 28 | 10
O=C(N=c1sn2c(c1[N+](=O)[O-])CCCCC2)c1ccccc1 | 0 | -2 | -2 | 84*
Cn1c(=O)oc2cc(S(=O)(=O)N3CCn4c3nc3ccccc34)ccc21 | 0 | 1 | 3 | -11
Cc1cc(=O)oc2c1ccc1oc(C(=O)c3ccccc3)c(-c3ccccc3)c12 | 0 | 0 | 6 | 72*
Cc1ccc(C)c(S(=O)(=O)Nc2ccc3oc4c(c3c2)C(=O)CC(C)(C)C4)c1 | 0 | -1 | 14 | 2
O=C(Nc1cnc2ccccc2c1)c1ccccc1Cl | 0 | -6 | -15 | 78*
CCc1ccc(N(CC(=O)NC(C)CC)S(C)(=O)=O)cc1 (stereo unspecified) | 1.9* | -1 | 18 | 11
N#Cc1c(N)nc2sc(C(N)=O)c(N)c2c1-c1cccs1 | 0 | 0 | -8 | 42*
COc1c([N+](=O)[O-])c(=O)oc2ccc([N+](=O)[O-])cc12 | 0 | -2 | 7 | -2
CCOc1ccc(Nc2nc(N3CCN(C)CC3)c3ccccc3n2)cc1 | 0 | 0 | 19 | -2
Cc1cccc(N=C(NN)c2ccc3ccccc3n2)c1 | 0 | -2 | 10 | 66*
O=C(Nc1nc(-c2ccccn2)cs1)c1ccc(Oc2ccccc2)cc1 | 0 | -1 | 0 | 43*
O=[N+]([O-])c1ccccc1S(=O)(=O)NCc1cc(Cl)cc(Cl)c1 | 1 | 1 | 5 | -1
COc1ccc(CNC(=O)C2CC(O)CN2C(=O)Nc2ccccc2)c(OC)c1 (stereo unspecified) | 0 | -1 | 6 | 9
CCCCC(=O)Nc1ccc(C(C)C)cc1 | 0 | 1 | 4 | -57
COc1ccc(/C=N/NS(=O)(=O)c2ccccc2)cc1CSc1ccccn1 | 0 | 0 | 10 | -6
O=C(Oc1ccccc1)c1ccc(C(=O)Oc2ccccc2)nc1 | 0 | -1 | 17 | 2
O=C(N/N=C/c1c(O)ccc2ccccc12)c1ccc(=O)[nH]n1 | -1 | 0 | 68* | 86*
